For seven molecules, Potency, outcome and activity change, negative = inhibition results are on record in PubChem BioAssay (NCATS).

Unmarked numbers belong to inactive results. Records with an inconclusive call do not appear. Active and inactive are the calls of the source. Unless noted, calls follow the shape of the dose curve; as a rule, active = well fitted curve in the direction sought with a large enough effect; inconclusive = small, poorly fitted or top-dose-only effect, or another doubt; inactive = no such curve, though single readings can be large; an effect the other way counts as inactive or inconclusive.

The target of test [1] is Lysosomal acid glucosylceramidase (Homo sapiens) (UniProt P04062). As to the kind of experiment: Glucocerebrosidase-p2 (AID 348; in the data active = potency below about 10 µM; also: potency is read from the fitted curve at half-maximal effect). As to conditions: purified GBA, blue fluorogenic substrate, 40 min. In short, it runs like this:
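Compounds titrated from 0.6 nM upwards against 0.2 nM enzyme in pH 5.9 citric acid/KH2PO4, taurocholate, tween-20; blue fluorogenic substrate 80 uM, 40 min room temperature, stopped and read Ex 365/Em 440 for AC50.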

The target in test [2] is Cytochrome P450 1A2 (Homo sapiens) (UniProt P05177). Put plainly: p450-cyp1a2 (AID 410; calls by dose curve; also: potency is read from the fitted curve at half-maximal effect). A digest of the protocol:
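Luminescent readout of luciferin formed from Luciferin-ME by human CYP1A2; data normalized against complete inhibition by 57 uM furafylline. Enzyme 20nM, substrate 100uM at Km, 100mM KPO4 buffer, 60 min reaction at room temperature.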

Test [3] in a line: Stat Signaling Pathway (AID 446; active = well fitted curve in either direction with a large enough effect, not every such curve was filed as active;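 also: ME-180 cervical cancer cells given 40 pM IL-6 alongside compound; SIE-controlled beta-lactamase reporter measured as 460/530 nm FRET emission ratio; % is scaled to controls: 0 for no effect and ±100 for the full control effect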). A digest of the protocol: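 Reporter line: ME-180 cervical carcinoma, SIE-beta-lactamase. Treatment: compound with 40 pM IL-6, 5 hrs, 37 C, in low-serum OPTI-MEM with 10 mM HEPES pH 7.3. Detection: 460/530 nm fluorescence.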
Test [4] addresses Mitogen-activated protein kinase 10 (Mus musculus) (UniProt Q61831). Put plainly: JNK3 AlphaScreen Assay (AID 530; active = well fitted curve in either direction with a large enough effect, not every such curve was filed as active;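 also: kinase came from lysate of stimulated human HepG2 cells; signal reports phosphorylation of biotinylated GST-cJun 1-79 at Ser73 with 10 µM ATP; % is scaled to controls: 0 for no effect and ±100 for the full control effect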). A digest of the protocol: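 Pre-activated (IL-1β/TNFα) JNK3 in HepG2 lysates phosphorylates biotin-GST-cJun(1-79), 10 uM ATP; anti-phospho-cJun(Ser73) AlphaScreen read at room temperature, pH 7.6 Tris buffer. Compounds pre-incubated 15 min as titrations.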
Test [5] has as its target Cytochrome P450 3A4 (Homo sapiens) (UniProt P08684). As to the kind of experiment: qHTS Assay for Activators of Cytochrome P450 3A4 (AID 885). Also: nearly all actives have a fitted effect of over 65% in size. A digest of the protocol:
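Signal was normalized against complete inhibition by 57 uM ketoconazole. The reaction used 20nM CYP3A4 with 25uM Luciferin-PPXE, 10-min compound preincubation and a 60-min NADPH-supported step at RT.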
On the technique in general: In qHTS, concentration-response curves come from the screen itself.

The target of test [6] is Dual specificity protein kinase CLK4 (Homo sapiens) (UniProt Q9HAZ1). Put plainly: qHTS Assay for Inhibitors of CDC-like Kinase 4 (Kinase-Glo Assay) (AID 1770). Also: nearly all actives have a fitted effect of over 65% in size. Also: potency is read from the fitted curve at half-maximal effect. In short, it runs like this:
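25 nM Clk4 with 100 uM RS repeat peptide and 1 uM ATP (final) in Tris pH7.5, 10 mM MgCl2, 4.5 h at room temperature. Remaining ATP measured by Kinase-Glo luciferase luminescence.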

Test [7] has the same target. As to the kind of experiment: qHTS Assay for Inhibitors of CDC-like Kinase 4 (ADP-FP Assay) (AID 1795). Also: nearly all actives have a fitted effect of over 60% in size. Also: potency is read from the fitted curve at half-maximal effect. In short, it runs like this: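 Recombinant Clk4 (6.25 nM) phosphorylated 100 uM RS repeat peptide with 1 uM ATP in 25 mM Tris pH 7.5, 10 mM MgCl2, 0.5 mM EGTA, 2.5 mM DTT, 0.01% Triton X-100 for 1 h. ADP was detected by Transcreener ADP2 competitive fluorescence polarization after 30 min at room temperature.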

Test [8] concerns the target Ubiquitin carboxyl-terminal hydrolase 1 (Homo sapiens) (UniProt O94782). As to the kind of experiment: Inhibitors of USP1/UAF1: Pilot qHTS (AID 504865).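 Also: rhodamine fluorescence freed from ubiquitin-rhodamine substrate followed over time; top concentration of the series differs between compounds; % is scaled to controls: 0 for no effect and ±100 for the full control effect; nearly all actives have a fitted effect of over 35% in size.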 A digest of the protocol:
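USP1/UAF1 complex at 1 nM preincubated 15 min at room temperature with compound, then Ub-Rho substrate added at 150 nM final. Fluorescence (480/540 nm) read kinetically in 50 mM HEPES pH 7.8, 0.5 mM EDTA, 1 mM TCEP, 0.1 mg/ml BSA, 0.01% Tween-20.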

Test [9] is described as follows: AP1 Signaling Pathway (AID 357; active = well fitted curve in either direction with a large enough effect, not every such curve was filed as active; also: % is scaled to controls: 0 for no effect and ±100 for the full control effect). As to conditions: ME-180 AP-1-bla reporter, EGF-induced, beta-lactamase ratio, 5 h; at 7.69 µM (top of the series) unless noted. A digest of the protocol:
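In this screen, ME-180 cells in Opti-MEM with 0.5% dialyzed FBS received EC50 EGF and compound titrations for 5 h. AP-1 reporter beta-lactamase was detected via CCF4 ratio, giving AC50 for positive and negative modulators.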

A short description of test [10]: NFAT Signaling Pathway (AID 444; active = well fitted curve in either direction with a large enough effect, not every such curve was filed as active;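 also: carbachol stimulus at about its EC50 of 1 µM final; % is scaled to controls: 0 for no effect and ±100 for the full control effect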). To be noted: Jurkat NFAT-bla M1, carbachol, beta-lactamase ratio, 5 h; at 7.69 µM (top of the series) unless noted. A digest of the protocol:
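Jurkat cells with NFAT-driven β-lactamase reporter and co-expressed M1 receptor, stimulated with carbachol (final 1 uM, ~EC50), compound titration, 5 h at 37 °C. CCF4 loaded 1 h at RT; 460/530 nm ratio gave %activity and AC50.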

Test [11] addresses Glucocorticoid receptor (Homo sapiens) (UniProt P04150). Put plainly: GR-EFC Redistribution (AID 451; calls by dose curve; also: potency is read from the fitted curve at half-maximal effect). As to conditions: CHO-K1 GR-EFC translocation, beta-gal luminescence, 2 h. In short, it runs like this: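 CHO-K1 cells expressing nuclear EA and GR-ED fragments of b-gal; compounds titrated up to 46 uM final, 2 h at 37 C. GR nuclear translocation read as complemented b-gal luminescence after 1 h RT detection.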

Test [12] shares this target. Put plainly: GR-GFP Redistribution (AID 450;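 active = compounds whose dose series gives a full or clear partial fitted curve of increased nuclear translocation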; also: potency is read from the fitted curve at half-maximal effect). To be noted: U2OS GR-GFP nuclear translocation, laser cytometry, 2 h.
For test [13], the target named is 3',5'-cyclic-AMP phosphodiesterase 4B (Homo sapiens) (UniProt Q07343). As to the kind of experiment: qHTS Assay for Inhibitors of PDE-IV (AID 607; active = well fitted activation curve with a large enough effect in the main read-out, with a control signal flat, not every such curve was filed as active; also: % of control where 0% means no effect). In short, it runs like this: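 Cell-based read-out of cAMP via a modified cyclic nucleotide-gated channel and membrane potential dye (535/590 nm) in HEK293 cells expressing PDE4 endogenously. Compounds tested up to 22.9 uM final; 100 uM RO 20-1724 reference.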

Test [14] addresses Cytochrome P450 2C9 (Homo sapiens) (UniProt P11712). Put plainly: qHTS Assay for Inhibitors and Substrates of Cytochrome P450 2C9 (AID 883). Also: potency is read from the fitted curve at half-maximal effect; nearly all actives have a fitted effect of over 60% in size. In short, it runs like this:
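Signal: luciferase luminescence reporting luciferin produced by CYP2C9. Conditions: 10nM enzyme, Luciferin-H 100uM at KM, 25mM KPO4, 37C, 60 min NADPH-driven reaction. Reference: 57uM sulphaphenazole as 100% inhibition.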

Test [15] deals with Cytochrome P450 3A4 (Homo sapiens) (UniProt P08684). Put plainly: qHTS Assay for Inhibitors and Substrates of Cytochrome P450 3A4 (AID 884). Also: potency is read from the fitted curve at half-maximal effect; nearly all actives have a fitted effect of over 50% in size. In short, it runs like this: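 20 nM human CYP3A4 with 25 uM Luciferin-PPXE (at KM) in 200 mM KPO4, preincubated 10 min with compound; NADPH regeneration started a 60 min RT reaction. Luciferin detected by luminescence, normalized to 57 uM ketoconazole as full inhibition.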

Test [16] in a line: qHTS Assay for Identification of Small Molecule Agonists for Hypoxia Response Element Signaling Pathway (AID 914; active = well fitted activation curve with a large enough effect in the signal ratio, with a control signal flat, not every such curve was filed as active; the % refers to the signal ratio; also: potency is read from the fitted curve at half-maximal effect). As to conditions: ME-180 (cervical carcinoma) HRE-bla reporter, beta-lactamase ratio, CoCl2, 17 h; activation: active compounds read high. In short, it runs like this: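 AC50 values come from titration-series %Activity, taken as the 460/530nm ratio of CCF4 fluorescence (excitation 405nm). CellSensor HRE-bla ME-180 cells were treated 17 hours at 37 C with compound plus an EC50 level of CoCl2.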

Test [17] deals with Dual specificity protein kinase CLK4 (Homo sapiens) (UniProt Q9HAZ1). Put plainly: qHTS Assay for Inhibitors of CDC-like Kinase 4 (ADP-Glo Assay) (AID 1771). Also: % is scaled to controls: 0 for no effect and ±100 for the full control effect; nearly all actives have a fitted effect of over 70% in size. A digest of the protocol: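 Luminescence from ADP-Glo reports ADP produced by 25 nM Clk4 acting on 100 uM RS repeat peptide with 1 uM ATP over 1 hr at room temperature; residual ATP is depleted before ADP is converted to ATP for detection.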
Chain of Dual specificity protein kinase CLK4 (Homo sapiens) (Q9HAZ1 whole entry, looked up): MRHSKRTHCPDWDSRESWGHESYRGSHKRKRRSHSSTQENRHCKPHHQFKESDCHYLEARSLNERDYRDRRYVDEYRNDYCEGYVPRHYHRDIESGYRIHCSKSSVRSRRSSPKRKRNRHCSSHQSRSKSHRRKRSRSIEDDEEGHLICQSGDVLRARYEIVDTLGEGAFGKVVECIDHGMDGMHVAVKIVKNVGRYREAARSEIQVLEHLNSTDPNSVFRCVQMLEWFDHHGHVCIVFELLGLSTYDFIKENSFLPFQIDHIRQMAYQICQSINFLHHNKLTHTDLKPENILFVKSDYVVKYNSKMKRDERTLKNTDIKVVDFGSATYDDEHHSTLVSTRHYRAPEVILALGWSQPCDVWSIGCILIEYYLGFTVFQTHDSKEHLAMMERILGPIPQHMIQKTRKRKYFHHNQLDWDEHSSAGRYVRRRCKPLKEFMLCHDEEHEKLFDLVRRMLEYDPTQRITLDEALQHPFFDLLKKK

Chain of Cytochrome P450 1A2 (Homo sapiens) (P05177 whole entry, looked up): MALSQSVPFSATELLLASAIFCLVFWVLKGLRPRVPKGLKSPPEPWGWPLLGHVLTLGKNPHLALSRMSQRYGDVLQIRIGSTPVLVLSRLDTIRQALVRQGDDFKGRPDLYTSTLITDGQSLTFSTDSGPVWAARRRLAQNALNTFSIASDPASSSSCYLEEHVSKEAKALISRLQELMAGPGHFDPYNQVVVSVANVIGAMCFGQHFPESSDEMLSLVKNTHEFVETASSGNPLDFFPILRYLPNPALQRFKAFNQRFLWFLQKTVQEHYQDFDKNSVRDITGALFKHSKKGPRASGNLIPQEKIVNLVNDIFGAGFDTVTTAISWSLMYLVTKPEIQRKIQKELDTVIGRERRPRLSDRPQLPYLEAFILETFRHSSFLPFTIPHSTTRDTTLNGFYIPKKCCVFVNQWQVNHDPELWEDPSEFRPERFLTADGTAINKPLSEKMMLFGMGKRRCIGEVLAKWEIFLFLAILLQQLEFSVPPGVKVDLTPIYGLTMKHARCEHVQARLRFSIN
Chain of 3',5'-cyclic-AMP phosphodiesterase 4B (Homo sapiens) (Q07343 whole entry, looked up): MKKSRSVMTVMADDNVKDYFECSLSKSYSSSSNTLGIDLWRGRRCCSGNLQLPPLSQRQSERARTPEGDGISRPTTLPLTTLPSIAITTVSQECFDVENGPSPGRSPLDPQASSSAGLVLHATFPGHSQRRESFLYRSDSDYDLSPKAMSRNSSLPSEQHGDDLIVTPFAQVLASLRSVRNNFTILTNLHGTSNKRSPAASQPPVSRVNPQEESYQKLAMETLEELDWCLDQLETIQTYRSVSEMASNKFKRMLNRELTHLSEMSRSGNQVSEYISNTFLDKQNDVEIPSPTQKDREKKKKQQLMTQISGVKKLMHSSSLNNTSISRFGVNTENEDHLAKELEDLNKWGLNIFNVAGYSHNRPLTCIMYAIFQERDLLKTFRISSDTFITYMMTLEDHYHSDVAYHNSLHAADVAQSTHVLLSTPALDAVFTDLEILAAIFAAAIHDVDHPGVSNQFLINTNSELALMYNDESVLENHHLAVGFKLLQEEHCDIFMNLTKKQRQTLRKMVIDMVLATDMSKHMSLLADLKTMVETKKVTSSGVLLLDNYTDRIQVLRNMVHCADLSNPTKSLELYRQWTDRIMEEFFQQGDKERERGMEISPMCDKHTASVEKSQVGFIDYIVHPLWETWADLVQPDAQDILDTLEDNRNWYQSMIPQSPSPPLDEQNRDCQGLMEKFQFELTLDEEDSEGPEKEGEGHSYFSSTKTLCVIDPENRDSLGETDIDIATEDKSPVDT
Chain of Glucocorticoid receptor (Homo sapiens) (P04150 whole entry, looked up, the tested form may be a part): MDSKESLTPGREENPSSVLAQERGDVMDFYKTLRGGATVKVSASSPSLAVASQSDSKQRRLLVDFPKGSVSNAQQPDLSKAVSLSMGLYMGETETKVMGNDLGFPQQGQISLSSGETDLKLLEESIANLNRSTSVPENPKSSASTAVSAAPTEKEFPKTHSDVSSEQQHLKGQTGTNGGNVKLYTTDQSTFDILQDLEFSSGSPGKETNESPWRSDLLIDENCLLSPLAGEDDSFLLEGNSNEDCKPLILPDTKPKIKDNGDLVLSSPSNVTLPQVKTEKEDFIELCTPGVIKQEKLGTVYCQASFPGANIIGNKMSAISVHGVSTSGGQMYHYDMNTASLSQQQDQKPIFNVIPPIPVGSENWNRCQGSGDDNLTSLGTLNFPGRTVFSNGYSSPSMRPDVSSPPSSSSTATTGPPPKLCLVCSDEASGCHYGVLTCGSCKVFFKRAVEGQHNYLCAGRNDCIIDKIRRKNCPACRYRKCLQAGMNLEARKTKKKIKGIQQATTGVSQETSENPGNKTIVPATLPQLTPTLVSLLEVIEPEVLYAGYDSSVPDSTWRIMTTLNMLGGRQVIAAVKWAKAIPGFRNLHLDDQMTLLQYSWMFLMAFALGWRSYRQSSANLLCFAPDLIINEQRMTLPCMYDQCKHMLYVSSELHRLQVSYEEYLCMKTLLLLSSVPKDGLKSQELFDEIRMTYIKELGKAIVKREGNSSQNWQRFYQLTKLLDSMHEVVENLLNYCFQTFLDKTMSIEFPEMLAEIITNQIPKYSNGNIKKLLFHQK
Chain of Lysosomal acid glucosylceramidase (Homo sapiens) (P04062 whole entry, looked up): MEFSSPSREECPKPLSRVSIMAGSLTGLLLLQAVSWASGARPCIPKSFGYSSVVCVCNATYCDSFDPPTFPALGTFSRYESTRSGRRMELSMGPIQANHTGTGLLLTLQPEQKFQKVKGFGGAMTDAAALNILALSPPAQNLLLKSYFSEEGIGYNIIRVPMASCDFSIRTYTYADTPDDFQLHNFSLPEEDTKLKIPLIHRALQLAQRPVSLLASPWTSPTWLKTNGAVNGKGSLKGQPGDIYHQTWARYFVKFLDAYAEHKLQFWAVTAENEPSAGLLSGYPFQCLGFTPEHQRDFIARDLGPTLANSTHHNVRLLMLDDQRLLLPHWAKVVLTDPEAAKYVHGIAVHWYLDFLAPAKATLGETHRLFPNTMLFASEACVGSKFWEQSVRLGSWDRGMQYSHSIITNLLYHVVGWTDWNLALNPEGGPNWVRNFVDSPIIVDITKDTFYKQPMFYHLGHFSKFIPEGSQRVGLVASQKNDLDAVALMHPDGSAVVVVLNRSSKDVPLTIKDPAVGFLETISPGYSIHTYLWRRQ
Chain of Ubiquitin carboxyl-terminal hydrolase 1 (Homo sapiens) (O94782 whole entry, looked up): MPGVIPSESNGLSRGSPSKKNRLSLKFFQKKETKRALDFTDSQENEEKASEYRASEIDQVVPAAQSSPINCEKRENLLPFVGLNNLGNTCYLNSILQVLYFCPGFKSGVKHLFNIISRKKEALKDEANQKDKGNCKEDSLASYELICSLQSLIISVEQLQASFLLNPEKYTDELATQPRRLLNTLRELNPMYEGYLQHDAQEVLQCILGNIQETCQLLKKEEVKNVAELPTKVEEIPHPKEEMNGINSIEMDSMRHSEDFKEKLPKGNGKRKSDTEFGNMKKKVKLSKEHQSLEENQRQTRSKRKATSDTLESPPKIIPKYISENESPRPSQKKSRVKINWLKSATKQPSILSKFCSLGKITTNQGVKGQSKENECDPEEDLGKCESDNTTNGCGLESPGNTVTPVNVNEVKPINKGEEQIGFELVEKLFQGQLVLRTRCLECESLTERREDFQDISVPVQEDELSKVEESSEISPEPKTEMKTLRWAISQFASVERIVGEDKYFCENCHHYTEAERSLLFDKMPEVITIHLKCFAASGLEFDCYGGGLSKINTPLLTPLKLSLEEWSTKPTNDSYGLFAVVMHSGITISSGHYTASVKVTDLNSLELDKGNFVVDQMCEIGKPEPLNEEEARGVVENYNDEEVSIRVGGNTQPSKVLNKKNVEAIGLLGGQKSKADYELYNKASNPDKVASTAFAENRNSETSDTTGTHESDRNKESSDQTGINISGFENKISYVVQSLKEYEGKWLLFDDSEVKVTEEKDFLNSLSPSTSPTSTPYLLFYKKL
Chain of Cytochrome P450 3A4 (Homo sapiens) (P08684 whole entry, looked up): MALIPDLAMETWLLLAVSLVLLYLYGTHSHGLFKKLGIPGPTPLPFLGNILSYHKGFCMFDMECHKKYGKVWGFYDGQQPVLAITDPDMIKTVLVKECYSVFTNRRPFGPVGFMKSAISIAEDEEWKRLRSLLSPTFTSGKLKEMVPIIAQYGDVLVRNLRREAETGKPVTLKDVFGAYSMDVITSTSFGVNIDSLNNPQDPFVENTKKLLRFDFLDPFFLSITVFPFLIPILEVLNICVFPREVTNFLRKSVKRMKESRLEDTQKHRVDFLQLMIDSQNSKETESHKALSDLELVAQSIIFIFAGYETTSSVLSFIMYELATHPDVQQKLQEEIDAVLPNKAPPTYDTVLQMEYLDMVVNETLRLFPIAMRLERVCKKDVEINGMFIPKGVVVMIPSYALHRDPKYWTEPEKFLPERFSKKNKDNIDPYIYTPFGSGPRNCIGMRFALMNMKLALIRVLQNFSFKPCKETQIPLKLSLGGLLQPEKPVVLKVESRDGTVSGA
Chain of Cytochrome P450 2C9 (Homo sapiens) (P11712 whole entry, looked up): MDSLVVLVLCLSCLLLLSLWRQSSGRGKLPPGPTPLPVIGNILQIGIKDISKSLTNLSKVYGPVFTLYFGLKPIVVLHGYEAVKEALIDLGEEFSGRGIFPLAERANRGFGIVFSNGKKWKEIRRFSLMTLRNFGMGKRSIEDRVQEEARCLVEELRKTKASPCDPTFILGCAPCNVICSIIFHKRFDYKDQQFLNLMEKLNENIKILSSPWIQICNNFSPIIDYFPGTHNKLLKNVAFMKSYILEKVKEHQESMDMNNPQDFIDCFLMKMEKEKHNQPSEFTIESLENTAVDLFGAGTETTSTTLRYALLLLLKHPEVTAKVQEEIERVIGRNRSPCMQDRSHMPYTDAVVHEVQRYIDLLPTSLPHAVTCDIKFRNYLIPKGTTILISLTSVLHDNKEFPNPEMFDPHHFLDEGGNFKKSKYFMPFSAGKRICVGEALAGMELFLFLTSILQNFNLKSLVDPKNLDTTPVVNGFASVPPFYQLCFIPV

Consider `COc1ccccc1CNc1ncnc2ccc(-c3ccc(C(=O)N(C)C)cc3)cc12`, for which the Potency is more than 11.4 µM in test [1] and 12.6 µM (active) in [2]. The call in test [3] and in [5] was inactive. In addition, the Potency entry in test [4], in test [6], in test [7] and in test [8] was “inactive” each time.

`c1ccc(Nc2nc(-c3cccnc3)nc3ccccc23)cc1`: the Potency was more than 11.4 µM in test [1]; 0.398 µM (active) in test [2]; more than 46 µM in [11]; 2.51 µM (active) in test [6]; 2 µM (active) in test [7]. Besides, the activity change, negative = inhibition was 6.52% in [9] and 17% in test [10]. Also, the outcome in test [3] and in [5] was inactive. The Potency entry in test [4] is “inactive”.

Consider `Cn1cc(-c2nc3cnc(N4CCNCC4)nc3n(C3CC3)c2=O)c2ccccc21`, for which the Potency in test [1] was more than 11.4 µM; in test [2] it was 12.6 µM (active); in test [12], more than 9.22 µM; in test [11], more than 46 µM; in test [14], 3.98 µM (active). In addition, the Potency entry in test [13], in [6] and in [7] was “inactive” each time. Besides, the outcome in test [5] was inactive.

As to `COc1ccc(Oc2ncc3nc(-c4cccc(C#N)c4)c(=O)n(Cc4cccc(OC)c4)c3n2)cc1`, the Potency was more than 11.4 µM in test [1], more than 9.22 µM in test [12], more than 46 µM in [11] and 2 µM (active) in [15]. In addition, the Potency result in [2], in [13], in test [6] and in test [7] was “inactive” each time. Further, in [10], the activity change, negative = inhibition was -6.12%. Further, the molecule was classed as inactive in test [3] and in [5].

With `COCCn1c(=O)c(-c2cccs2)nc2cnc(Oc3ccccc3)nc21`, in test [9], the activity change, negative = inhibition was 16.7%. In addition, the Potency in test [2] was 2 µM (active); in test [12], more than 9.22 µM; in test [14] it was 3.98 µM (active); in test [16] it was 3.16 µM (active). Moreover, the Potency result in test [13], in test [6], in test [17] and in test [8] was “inactive” in each case. Besides, the molecule was classed as inactive in test [5].

For `Clc1ccccc1-c1ccc2ncnc(NCCN3CCOCC3)c2c1`, the Potency in test [2] was 5.01 µM (active); in [12], more than 46 µM; in test [11], more than 46 µM; in test [15], 5.01 µM (active); in [6], 28.2 µM (active). Also, the activity change, negative = inhibition in test [10] was 13.8%. In addition, the outcome in test [3] and in test [5] was inactive. The Potency entry in test [4] and in test [8] was “inactive” throughout.

For `COc1ccccc1CNc1ccnc(-c2cccnc2)n1`, the activity change, negative = inhibition in test [9] is -7.12%; in test [10], -4.87%. Further, the molecule was called inactive in test [3]. Besides, the Potency in [12] was more than 46 µM; in test [11] it was more than 46 µM; in test [6], 28.2 µM (active). Also, the Potency entry in test [4] and in test [13] was “inactive” throughout.
